Screening results: PubChem, National Center for Advancing Translational Sciences (NCATS)
Rows were chosen to be rich in hits. Some 10% of all compounds tested hit in one or more screens of this group.
G9a inh – qHTS Assay for Inhibitors of Histone Lysine Methyltransferase G9a. Histone-lysine N-methyltransferase EHMT2 (Homo sapiens), Q96KQ7. G9a H3K9 monomethylation, AlphaScreen, 2 h. Potency, µM (highest dose often 102 µM), for the others: top-dose activity, negative = inhibition, actives largely listed as inhibitors. 8.8% of 350,000 active. AID 504332, 2011; also: % is scaled to controls: 0 for no effect and ±100 for the full control effect; nearly all actives have a fitted effect of over 75% in size
Target sequence (Q96KQ7 913-1193 limits assumed): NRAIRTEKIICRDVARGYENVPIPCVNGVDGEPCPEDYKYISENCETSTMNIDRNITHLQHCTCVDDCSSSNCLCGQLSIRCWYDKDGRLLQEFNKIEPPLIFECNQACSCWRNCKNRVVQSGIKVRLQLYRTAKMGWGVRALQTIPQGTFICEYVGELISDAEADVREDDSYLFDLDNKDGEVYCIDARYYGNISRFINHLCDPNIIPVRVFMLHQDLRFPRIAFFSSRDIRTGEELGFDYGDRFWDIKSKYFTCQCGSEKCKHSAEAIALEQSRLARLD
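AlphaScreen read-out: biotin-H3K9 peptide (500 nM) methylation by 20 nM enzyme with 20 uM SAM, 2 h at room temperature after 15 min compound preincubation; anti-monomethyl H3K9 antibody plus donor/acceptor beads, 10 min dark.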
GLS inh – qHTS for Inhibitors of Glutaminase (GLS); Glutaminase kidney isoform, mitochondrial (Homo sapiens), O94925; GLS enzymatic activity, qHTS titration; Potency, µM (titrated, usually from 45.5 µM), for inactives: top-dose activity change, negative = inhibition, hits mostly inhibitors; 0.21% of 410,000 active; also: % is scaled to controls: 0 for no effect and ±100 for the full control effect
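Coupled fluorescence readout: glutamate oxidase/HRP/Amplex Red detect glutamate formed by hKGA from L-glutamine (1 mM solution added). Buffer 45 mM KH2PO4 pH 8.2, 0.02% Tween-20; reads at t0 and 30 min RT.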
HP1b binding inh – HTS for Inhibitors of HP1-beta Chromodomain Interactions with Methylated Histone Tails; Potency, µM (top dose mostly 114 µM), inactives show at the top dose activity change, negative = inhibition, most hits filed as inhibitors; AlphaScreen HP1-beta / biotin-H3K9me3 peptide binding; 0.56% of 390,000 active; also: nearly all actives have a fitted effect of over 70% in size
Target sequence (P83916 whole entry, looked up): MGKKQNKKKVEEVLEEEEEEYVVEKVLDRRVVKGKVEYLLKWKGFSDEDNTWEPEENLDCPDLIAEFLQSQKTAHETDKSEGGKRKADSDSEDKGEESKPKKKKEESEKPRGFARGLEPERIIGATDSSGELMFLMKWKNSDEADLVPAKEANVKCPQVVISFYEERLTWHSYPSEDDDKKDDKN
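Compound inhibition of the preformed complex between 50 nM HP1-beta and 50 nM biotinylated H3K9me3 peptide was read by AlphaScreen. Buffer was PBS pH 7.4 with 0.01% Tween-20. Incubations ran 30 min at room temperature, with 10 ug/mL donor/acceptor beads.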
JMJD2A Tudor – qHTS Assay for Inhibitors of JMJD2A-Tudor Domain | Lysine-specific demethylase 4A (Homo sapiens), O75164 | AlphaScreen JMJD2A-Tudor / H3K4me3 peptide binding | Potency, µM (highest dose often 114 µM), inactives show top-dose activity change, negative = inhibition, actives largely listed as inhibitors | 4.4% of 390,000 active; also: % is scaled to controls: 0 for no effect and ±100 for the full control effect; nearly all actives have a fitted effect of over 50% in size
BAZ2B block – qHTS Assay for Inhibitors of BAZ2B; Bromodomain adjacent to zinc finger domain protein 2B (Homo sapiens), Q9UIF8; AlphaScreen BAZ2B-H3K14Ac peptide displacement; Potency, µM (titrated, usually from 114 µM), without a hit: at the highest dose activity change, negative = inhibition, most hits filed as inhibitors; 4.4% of 360,000 active; AID 504333, 2011; also: % is scaled to controls: 0 for no effect and ±100 for the full control effect; nearly all actives have a fitted effect of over 60% in size
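Complex of BAZ2B and biotin-H3K14Ac (50 nM apiece) forms over 30 min at RT, then faces library compounds up to 110 uM for another 30 min; AlphaScreen beads added, 20 min dark incubation, luminescence read.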
Numbers without * were called inactive; ? = inconclusive; · = no result given; ! = a repeat was not active; [ ] = dose if it differs, or a comment. Calls follow the shape of the dose curve; as a rule, active = well fitted curve in the direction sought with a large enough effect; inconclusive = small, poorly fitted or top-dose-only effect, or another doubt; inactive = no such curve, though single readings can be large; an effect the other way counts as inactive or inconclusive. Potency is read from the fitted curve at half-maximal effect.

SMILES	G9a inh	GLS inh	HP1b binding inh	JMJD2A Tudor	BAZ2B block
N#CC1=C(N)NC(SCC(=O)Nc2ccc(Br)cc2)=C(C#N)C12CCCCC2	71µM*	-4%	-1%	?	?
O=C(COC(=O)/C=C/c1ccc([N+](=O)[O-])cc1)NCc1ccco1	10%	-13%	19%	-11%	2%
COc1ccc(/C=C2\SC(=O)N(CCCC(=O)Nc3ccc(C(=O)O)cc3)C2=O)cc1OC	9%	6%	15%	-4%	-2%
Cc1ccc(/C=C2\SC(=S)N(Cc3ccccc3)C2=O)o1	?	?	-21%	14µM*	?
CCOC(=O)c1cc2c(=O)n3ccccc3nc2n(C(C)C)c1=NC(=O)c1ccncc1	56µM*	-2%	-7%	?	0%
COc1cc(C(=O)N2CCNCC2)cc(OC)c1OC	·	-1%	54%	-7%	2%
COc1ccc(OCCCC(=O)Nc2nc(C)c(C(C)=O)s2)cc1	8%[0.501 µM]	-1%	-5%	?	2%
CCN(CC)c1ccc(NC(=O)COC(=O)CCc2cc(OC)c(OC)c(OC)c2)cc1	·	42%	·	·	·
Clc1ccc(CO/N=C2\CCCc3nonc32)cc1	111%	?	81%	71µM*	144%
CCCN1CCC(=O)N([C@H](COc2ccccc2)c2ccccc2)CC1	40µM*	0%	23%	-12%	?
C#CCOCCOCCOCCNc1nc(N2CCN(C(=O)CCCCCCCCCCNC(=O)Cn3cc(CCCCCN)nn3)CC2)nc(N2CCN(C(=O)CCCCCCCCCCNC(=O)[C@H](CO)n3cc(CCCCCN)nn3)CC2)n1	2%[2.33 µM]	-10%	3%	?	?
COc1ccc(-c2[nH]c3ccccc3c2SCCNC(=O)c2cc3ccccc3oc2=O)cc1	?	0%	4%	-33%	-35%
CCC[C@H]1C[C@H](C(=O)N[C@H]([C@@H]2O[C@H](SC)[C@@H](O)[C@H](O)[C@@H]2O)[C@H](C)O)N(C)C1	15%[21.5 µM]	·	·	·	·
Nc1nc(-c2cccs2)c(-c2cccs2)s1	?	-11%	?	-26%	?
CC1=NN(c2ccccc2)C(=O)/C1=C/C=C/C=C/N(C)C	18µM*	-5%	?	?	13µM*
O=C(NCc1ccc(F)cc1)c1ccc(S(=O)(=O)N2CCCCC2)cc1	20%[12.7 µM]	2%	41%	7%	-3%
CN(C)c1ccc(C(CNS(=O)(=O)c2ccc(Br)cc2)N2CCCC2)cc1 (stereo not given)	18µM*	-3%	?	45µM*	35µM*
COc1cc(NC(=O)CCN2CCN(c3ccccc3)CC2)cc(OC)c1	1%[59 µM]	·	10%	-29%	-18%
COC(=O)c1c(N)sc(Cc2ccccc2)c1C	-11%[0.501 µM]	-5%	25%	-13%	?
Cc1cc(-c2nnc3n2N=C(c2ccccc2)CS3)n[nH]1	45µM*	23%	15%	?	-22%
Cc1cc(N2CCCCC2)nc2ccc(NC(=O)c3ccc(Br)o3)cc12	50µM*	-4%	?	?	?
CCN(CC)S(=O)(=O)c1cccc(NC(=O)c2ccccc2Br)c1	28%	2%	50%	11%[11.4 µM]	-4%
Cc1ccc(S(=O)(=O)N2CCN(CC(=O)NC3CCCc4ccccc43)CC2)c(C)c1 (stereo not given)	?	-12%	-6%	?	-7%
O=C(O)c1c2c(nc3ccccc13)/C(=C/c1ccc(O)cc1)CC2	22µM*	?	-20%	56µM*	40µM*
N#Cc1c(N)c(C#N)c(-c2ccc(O)cc2)c2c1CCCC2	0%	14%	38%	-9%	-1%
SMILES	G9a inh	GLS inh	HP1b binding inh	JMJD2A Tudor	BAZ2B block
O=S1(=O)CC(O)C(N=Nc2c(O)n(Cc3ccccc3)c3ccccc23)C1 (stereo not given)	40µM*	?	?	-29%[11.4 µM]	?
O=C(N/N=C/c1ccc(Br)s1)c1ccccn1	?	-5%	51%	-6%	3%
Cc1ccc(-n2c(C)cc(/C=N/NC(=O)c3ccncc3)c2C)cc1C	50µM*	2%	-16%	?	50µM*
COc1ccc(C(=O)C[n+]2ccccc2C)cc1	-6%[59 µM]	?	?	25µM*	-3%
Cc1ccc(CNC(=O)c2ccc(OCC(C)C)cc2)n1C	45µM*	-13%	-2%	?	-31%
COc1ccc(/C=C/C(=O)C23CC4CC(CC(C4)C2)C3)cc1CN1CCOCC1	?	0%	?	?	?
CCOCCCn1c(=N)c(C(N)=S)cc2c(=O)n3cccc(C)c3nc21	?	?	-23%	79µM*	?
COc1ccccc1CNS(=O)(=O)N(C)C	10%[59 µM]	0%	-10%	50µM*	-2%
C=CCOc1ccc(/C=C2\SC(=S)N(NS(=O)(=O)c3ccccc3)C2=O)cc1	27%[2.33 µM]	18%	-25%	?	50µM*
COc1ccc(-c2[nH]ncc2CN2CCN(c3ccc(F)cc3)CC2)cc1	50µM*	15%	16%	-32%	?
N#CCSc1ncccc1-c1nc2ccccc2[nH]1	9%[59 µM]	0%	23%	-14%	-5%
COc1ccc(C=NNc2nc3c([nH]2)c(=O)n(C)c(=O)n3C)cc1	·	1%	12%[57 µM]	-7%	·
Cc1cc(NC(=O)CN2CCN(c3ccccc3O)CC2)no1	?	46%	8%	79µM*	-1%
CCC1(CC)Cc2ccccc2C(=C(C#N)C#N)N1	14%[59 µM]	-8%	53%	-3%	-3%
CCOc1ccc2nc(SCC)[nH]c2c1	-23%[59 µM]	14%	72%	-18%[57.1 µM]	89µM*
Oc1ccc(-c2cn3c(n2)SCC3)cc1O	1.1µM*	?	?	11µM*	?
COc1ccc(-c2nnc(SCC(=O)NCc3cccs3)n2C(C)C)cc1	-2%[12.7 µM]	-2%	33%	1%	6%
O=[N+]([O-])c1ccc(C2NS(=O)(=O)N=C3CCCCCN32)cc1 (stereo not given)	25µM*	0%	57%	1%	3%
CN(C)c1ccc(/C=C(/C(=O)c2ccc(Cl)cc2Cl)n2cncn2)cc1	-8%[59 µM]	15%	-11%	?	50µM*
CCc1ccc(-c2[nH]c3c(c2-c2c(-n4cccc4)n(C)c(=O)[nH]c2=O)c(=O)[nH]c(=O)n3C)cc1	3%[59 µM]	4%	50%	0%	-23%
CCCNC(=O)c1[nH]c(C)c(C(C)=O)c1C	5%[59 µM]	-1%	69%	-22%	?
